# Test results as given in PubChem BioAssay (NCATS).
# Values joined by “and” are separate entries in the source; they are usually repeats but may differ in a detail not shown here. Equal values may be shown once. Results filed as inconclusive are left out. Active and inactive are the calls of the source. Unless noted, calls follow the shape of the dose curve; as a rule, active = well fitted curve in the direction sought with a large enough effect; inconclusive = small, poorly fitted or top-dose-only effect, or another doubt; inactive = no such curve, though single readings can be large; an effect the other way counts as inactive or inconclusive.
# Tests used:
# [1] = target: Voltage-gated inwardly rectifying potassium channel KCNH2 (Homo sapiens) (UniProt Q12809); assay: qHTS Assay for Small Molecule Inhibitors of the Human hERG Channel Activity (AID 588834);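 also: lower thallium flux fluorescence means stronger hERG block; nearly all actives have a fitted effect of over 50% in size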; also: potency is read from the fitted curve at half-maximal effect
# Chain of Voltage-gated inwardly rectifying potassium channel KCNH2 (Homo sapiens) (Q12809 whole entry, looked up): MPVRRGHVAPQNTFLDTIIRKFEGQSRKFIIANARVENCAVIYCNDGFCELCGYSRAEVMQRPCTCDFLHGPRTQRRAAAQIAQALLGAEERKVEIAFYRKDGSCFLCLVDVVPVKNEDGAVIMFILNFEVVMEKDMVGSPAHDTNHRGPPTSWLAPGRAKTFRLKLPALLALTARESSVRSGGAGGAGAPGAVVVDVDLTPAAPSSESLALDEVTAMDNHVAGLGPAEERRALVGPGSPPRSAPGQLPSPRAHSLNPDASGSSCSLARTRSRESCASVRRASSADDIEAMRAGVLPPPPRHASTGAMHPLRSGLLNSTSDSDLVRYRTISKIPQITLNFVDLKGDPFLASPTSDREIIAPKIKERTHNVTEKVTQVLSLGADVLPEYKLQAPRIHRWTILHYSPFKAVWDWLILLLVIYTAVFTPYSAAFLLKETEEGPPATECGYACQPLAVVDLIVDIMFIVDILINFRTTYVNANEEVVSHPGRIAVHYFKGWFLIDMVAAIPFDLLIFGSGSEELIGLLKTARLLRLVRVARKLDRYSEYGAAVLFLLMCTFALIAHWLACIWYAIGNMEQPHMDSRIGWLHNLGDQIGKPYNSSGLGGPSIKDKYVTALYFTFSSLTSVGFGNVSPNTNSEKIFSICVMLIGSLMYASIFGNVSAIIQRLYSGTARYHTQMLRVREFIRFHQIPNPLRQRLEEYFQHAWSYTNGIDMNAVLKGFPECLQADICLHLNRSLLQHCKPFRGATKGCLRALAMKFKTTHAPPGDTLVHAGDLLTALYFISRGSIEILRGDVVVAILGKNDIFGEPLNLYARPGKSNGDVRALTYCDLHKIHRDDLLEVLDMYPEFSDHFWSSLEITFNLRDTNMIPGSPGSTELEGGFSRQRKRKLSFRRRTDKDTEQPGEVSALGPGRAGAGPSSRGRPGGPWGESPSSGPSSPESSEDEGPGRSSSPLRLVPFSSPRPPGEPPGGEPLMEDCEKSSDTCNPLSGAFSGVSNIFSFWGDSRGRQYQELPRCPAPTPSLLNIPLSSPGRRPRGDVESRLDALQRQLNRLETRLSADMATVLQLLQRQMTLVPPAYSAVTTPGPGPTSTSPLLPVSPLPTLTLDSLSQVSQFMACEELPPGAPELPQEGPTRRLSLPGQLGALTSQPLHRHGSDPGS
# In short: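 Thallium serves as surrogate for K+ influx through BacMam-delivered hERG in U2OS cells. Compounds are added for about 10 minutes after dye loading; stimulation buffer then starts flux, monitored kinetically on FDSS.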
# [2] = target: Luciferin 4-monooxygenase (Photinus pyralis) (UniProt P08659); assay: Biochemical firefly luciferase enzyme assay for NPC (AID 624030);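 also: purified P. pyralis luciferase at 10 nM with luciferin and ATP substrate; series mostly up to about 59 µM; 0% = DMSO and -100% = full luciferase inhibition by PTC124 control; nearly all actives have a fitted effect of over 70% in size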
# Chain of Luciferin 4-monooxygenase (Photinus pyralis) (P08659 whole entry, looked up): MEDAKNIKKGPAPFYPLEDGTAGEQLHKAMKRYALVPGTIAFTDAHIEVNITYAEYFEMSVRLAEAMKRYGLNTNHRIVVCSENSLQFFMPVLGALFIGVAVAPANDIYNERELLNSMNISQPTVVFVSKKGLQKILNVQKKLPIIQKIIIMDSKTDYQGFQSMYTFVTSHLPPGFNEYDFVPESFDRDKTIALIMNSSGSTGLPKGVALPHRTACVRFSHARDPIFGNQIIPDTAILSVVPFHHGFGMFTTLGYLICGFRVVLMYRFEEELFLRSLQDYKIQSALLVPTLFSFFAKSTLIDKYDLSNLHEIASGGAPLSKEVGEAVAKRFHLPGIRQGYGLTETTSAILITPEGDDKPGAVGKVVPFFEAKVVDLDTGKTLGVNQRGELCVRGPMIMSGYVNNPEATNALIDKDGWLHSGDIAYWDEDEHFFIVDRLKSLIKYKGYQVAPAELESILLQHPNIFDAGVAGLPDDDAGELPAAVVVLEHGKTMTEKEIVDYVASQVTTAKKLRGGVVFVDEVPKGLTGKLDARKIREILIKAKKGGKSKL
# In short: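 Counter-screen for direct inhibition of the luciferase enzyme by approved-drug library compounds, run at 10 nM enzyme in 50 mM Tris acetate (final). Luminescence was read within 5 min of enzyme-buffer addition and normalized to PTC124 versus DMSO (0%).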
# [3] = target: Glutaminase kidney isoform, mitochondrial (Homo sapiens) (UniProt O94925); assay: qHTS for Inhibitors of Glutaminase (GLS): LOPAC Validation (AID 624146);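 also: glutamate product detected by oxidase and peroxidase coupled Amplex red fluorescence gain; series mostly up to about 46 µM; % is scaled to controls: 0 for no effect and ±100 for the full control effect; nearly all actives have a fitted effect of over 60% in size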
# Chain of Glutaminase kidney isoform, mitochondrial (Homo sapiens) (O94925 whole entry, looked up, canonical isoform): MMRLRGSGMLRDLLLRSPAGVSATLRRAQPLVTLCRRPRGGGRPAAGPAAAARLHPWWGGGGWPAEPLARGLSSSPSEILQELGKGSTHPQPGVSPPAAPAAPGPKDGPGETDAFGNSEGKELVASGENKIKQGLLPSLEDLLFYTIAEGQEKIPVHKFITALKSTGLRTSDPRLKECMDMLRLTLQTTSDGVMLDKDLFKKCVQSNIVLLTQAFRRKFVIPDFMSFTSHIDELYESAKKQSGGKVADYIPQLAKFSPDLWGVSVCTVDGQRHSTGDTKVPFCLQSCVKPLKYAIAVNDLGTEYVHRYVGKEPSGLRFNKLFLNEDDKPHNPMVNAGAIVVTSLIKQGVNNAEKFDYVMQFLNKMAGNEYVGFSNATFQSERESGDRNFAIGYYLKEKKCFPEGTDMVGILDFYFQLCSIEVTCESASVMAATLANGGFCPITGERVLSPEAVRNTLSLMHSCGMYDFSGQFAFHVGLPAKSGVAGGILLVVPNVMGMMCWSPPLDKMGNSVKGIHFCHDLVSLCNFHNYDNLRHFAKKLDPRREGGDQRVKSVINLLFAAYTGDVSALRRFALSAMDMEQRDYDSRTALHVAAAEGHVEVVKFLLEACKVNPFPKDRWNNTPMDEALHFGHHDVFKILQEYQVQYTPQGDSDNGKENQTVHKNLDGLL
# In short: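 Glutamate formation by hKGA was monitored fluorometrically using coupled glutamate oxidase, HRP and Amplex Red. Substrate was added as 1 mM L-glutamine solution; incubation was 30 min at RT after an initial read.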
# [4] = qHTS of Trypanosoma Brucei Inhibitors: LOPAC Validation (AID 624147); also: 0% is about no effect
# In short: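 Enzyme and substrate buffer are dispensed first and compound is pin-transferred. ADP at 130 uM final then starts the reaction, which runs 45 min at room temperature. Detection reagent is added for 10 min before luminescence is imaged.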
# [5] = target: Glucagon-like peptide 1 receptor (Homo sapiens) (UniProt P43220); assay: qHTS of GLP-1 Receptor Agonists: LOPAC Validation (AID 624148);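 also: 0% is about no effect; higher luminescence signal means agonism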
# Chain of Glucagon-like peptide 1 receptor (Homo sapiens) (P43220 whole entry, looked up): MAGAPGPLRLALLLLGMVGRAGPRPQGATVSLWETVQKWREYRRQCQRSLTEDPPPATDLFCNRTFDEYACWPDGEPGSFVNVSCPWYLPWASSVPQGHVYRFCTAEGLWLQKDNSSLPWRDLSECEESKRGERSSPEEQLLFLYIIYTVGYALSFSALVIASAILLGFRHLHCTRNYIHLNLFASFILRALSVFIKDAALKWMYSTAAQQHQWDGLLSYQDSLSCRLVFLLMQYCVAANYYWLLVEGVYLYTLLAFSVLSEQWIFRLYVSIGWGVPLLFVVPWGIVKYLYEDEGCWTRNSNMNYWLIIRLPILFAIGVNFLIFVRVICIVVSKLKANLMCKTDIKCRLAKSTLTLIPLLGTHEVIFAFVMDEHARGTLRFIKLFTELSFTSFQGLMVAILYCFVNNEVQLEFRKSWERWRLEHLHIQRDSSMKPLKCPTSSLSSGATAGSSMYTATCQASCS
# In short: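 HEK293 cells stably co-expressing a cAMP-responsive luciferase reporter and a hypersensitive GLP-1R were plated 12 h at 37 °C and exposed to compounds for 4-6 hr at 37 °C, 5% CO2. Luminescence was read 12 min after adding detection reagent.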
# [6] = qHTS of Nrf2 Activators: LOPAC Validation (AID 624149); also: 0% is about no effect
# In short: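 Luciferase signal from ARE activation, read with Steady-Glo after 30 min at room temperature. Compounds were pin-transferred onto AREc32_Fluc cells (1000/well, OPTI-MEM/5% FBS, seeded overnight) and left 24 hr at 37 deg C.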
# [7] = HTS Assay for Allosteric Antagonists of the Human D2 Dopamine Receptor: Hit Validation in HTRF (AID 624455);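 also: stable D1 dopamine receptor cell line scored for blocking the D1 response; % is scaled to controls: 0 for no effect and ±100 for the full control effect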
# In short: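 Inhibition of the D1-mediated response was measured by HTRF. Cells used were a line stably expressing the D1 dopamine receptor.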
# [8] = S16 Schwann cell PMP22 intronic element firefly luciferase assay (AID 624032); also: potency is read from the fitted curve at half-maximal effect; nearly all actives have a fitted effect of over 30% in size
# In short: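 Rat S16 Schwann cells stably carrying a PMP22 intronic element-driven Fluc reporter were seeded overnight, then exposed to compounds for 24 h at 37 °C. Luminescence was normalized to PTC124 (positive control) and DMSO (0% activity).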
# [9] = target: Thyroid hormone receptor beta (Homo sapiens) (UniProt P10828); assay: qHTS assay for small molecule agonists of thyroid hormone receptor beta signaling (AID 588545; calls by dose curve;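 also: 0% = DMSO only and 100% = 10 nM T3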)
# Chain of Thyroid hormone receptor beta (Homo sapiens) (P10828 whole entry, looked up): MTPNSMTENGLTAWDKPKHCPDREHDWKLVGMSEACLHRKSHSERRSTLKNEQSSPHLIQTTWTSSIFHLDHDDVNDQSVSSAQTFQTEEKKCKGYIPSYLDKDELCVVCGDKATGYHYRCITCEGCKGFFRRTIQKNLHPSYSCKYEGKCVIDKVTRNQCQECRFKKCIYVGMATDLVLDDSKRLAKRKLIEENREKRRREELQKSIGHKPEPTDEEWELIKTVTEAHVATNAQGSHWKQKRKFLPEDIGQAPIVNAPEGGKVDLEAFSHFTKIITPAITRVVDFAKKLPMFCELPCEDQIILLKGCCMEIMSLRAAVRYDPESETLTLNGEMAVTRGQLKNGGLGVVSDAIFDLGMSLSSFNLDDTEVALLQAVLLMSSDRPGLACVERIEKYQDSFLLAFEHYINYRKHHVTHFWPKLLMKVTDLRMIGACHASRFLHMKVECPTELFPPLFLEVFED
# In short: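 Beta-lactamase reporter activity under TR response element control is measured in HEK 293 cells after 18 hrs compound exposure. Signal is ratiometric CCF4 fluorescence, 460/530 nm.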
# [10] = qHTS assay for small molecule antagonists of retinoid X receptor alpha signaling (AID 588546; active = well fitted inhibition curve with a large enough effect in the signal ratio, with a control signal flat, not every such curve was filed as active; the % refers to the signal ratio; also: potency is read from the fitted curve at half-maximal effect;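 as to max response: cells stimulated with 9-cis-retinoic acid as agonist; % is scaled to controls: 0 for no effect and ±100 for the full control effect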); conditions: HEK293T RXRa-UAS-bla, beta-lactamase ratio, antagonist mode; measured here: W530 green channel, cytotoxicity proxy
# In short: (§1)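 Beta-lactamase reporter inhibition, read as CCF4 fluorescence ratio (ex 405, em 460/530 nm) after 2 h at RT. HEK293T UAS-bla cells, 2500/well, were stimulated with 9-cis-RA at 500 or 100 nM final alongside test compound for 18 h at 37 C.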
# [11] = target: Retinoic acid receptor RXR-alpha (Homo sapiens) (UniProt P19793); assay: as above; conditions: HEK293T RXRa-UAS-bla, beta-lactamase ratio, antagonist mode
# Chain of Retinoic acid receptor RXR-alpha (Homo sapiens) (P19793 whole entry, looked up): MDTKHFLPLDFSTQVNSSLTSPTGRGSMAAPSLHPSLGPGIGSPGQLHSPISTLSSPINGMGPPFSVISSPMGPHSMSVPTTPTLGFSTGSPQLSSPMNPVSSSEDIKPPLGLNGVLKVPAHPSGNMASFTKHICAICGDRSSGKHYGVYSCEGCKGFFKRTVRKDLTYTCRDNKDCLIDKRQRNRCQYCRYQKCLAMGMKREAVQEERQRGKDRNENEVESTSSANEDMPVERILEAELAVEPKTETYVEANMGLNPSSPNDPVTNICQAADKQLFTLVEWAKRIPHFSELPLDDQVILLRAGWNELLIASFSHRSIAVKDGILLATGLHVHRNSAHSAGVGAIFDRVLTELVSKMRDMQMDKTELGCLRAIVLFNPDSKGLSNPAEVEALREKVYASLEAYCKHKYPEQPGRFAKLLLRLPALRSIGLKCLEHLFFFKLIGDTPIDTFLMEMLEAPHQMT
# In short: as §1
# [12] = target: Thyroid hormone receptor beta (Homo sapiens) (UniProt P10828); assay: qHTS assay for small molecule antagonists of thyroid hormone receptor beta signaling (AID 588547; active = well fitted inhibition curve with a large enough effect in the signal ratio, with a control signal flat, not every such curve was filed as active; the % refers to the signal ratio;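 also: cells stimulated with 0.4 nM T3 agonist during compound exposure; series mostly up to about 77 µM; % is scaled to controls: 0 for no effect and ±100 for the full control effect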); conditions: TR-UAS-bla HEK293, beta-lactamase ratio, antagonist mode, 18 h
# In short: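 TR-UAS-bla GripTite HEK293 cells in 2% charcoal/dextran FBS medium were preincubated 4 h at 37 C, given compound (0.59 nM to 92 uM) plus 0.4 nM T3 (final) for 18 h, then CCF4 for 2 h at RT; Hill fit gave IC50.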
# [13] = qHTS assay for small molecule activators of the p53 signaling pathway (AID 651743; active = well fitted activation curve with a large enough effect in the signal ratio, not every such curve was filed as active; the % refers to the signal ratio; also: series mostly up to about 92 µM; % of control where 0% means no effect); conditions: HCT-116 p53RE-bla, beta-lactamase FRET ratio, 16 h; activation: stronger effect = higher value
# In short: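 Agonist-mode quantitative HTS in HCT-116 cells carrying a p53-response-element beta-lactamase reporter; 16 h compound treatment at 37 C, then FRET substrate loading for 2 h at room temperature and fluorescence read.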
# [14] = qHTS assay for small molecule agonists of the antioxidant response element (ARE) signaling pathway (AID 651741; active = well fitted activation curve with a large enough effect in the signal ratio; the % refers to the signal ratio; also: potency is read from the fitted curve at half-maximal effect; as to activation: % of control where 0% means no effect)
# In short: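 Reporter: beta-lactamase under ARE, stably in HepG2. Exposure: 16 h, 37 C, compounds delivered in DMSO by pin tool after 5 h cell preincubation. Readout: FRET substrate fluorescence after 2 h at RT.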
# [15] = S16 Schwann cell viability assay (CellTiter-Glo assay) (AID 624031); also: potency is read from the fitted curve at half-maximal effect; nearly all actives have a fitted effect of over 70% in size
# In short: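 Luminescent ATP read-out (CellTiter-Glo) after 24 h compound exposure of native S16 rat Schwann cells at 37 °C. Signals were normalized between cell-free wells and DMSO-treated cells, set as 0% activity.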
# [16] = S16 Schwann cell PMP22 intronic element beta-lactamase assay (AID 624044; calls by dose curve;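 also: 0% = DMSO and -100% = potassium clavulanate positive control; nearly all actives have a fitted effect of over 15% in size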)
# In short: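 Beta-lactamase reporter under a PMP22 intronic regulatory element in stable S16 rat Schwann cells; 24 h compound exposure. 460 nm blue signal normalized between DMSO (0%) and potassium clavulanate, with 535 nm FRET tracking viability; curves classed by r2 and response.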
smiles,measurement,setting,value
C[N+](C)(C)CCO,Potency,[1],inactive
same,Potency,[2],inactive
same,Potency,[3],inactive
same,outcome,[4],inactive
same,outcome,[5],inactive
same,outcome,[6],inactive
same,outcome,[7],inactive
CN1CCC(Nc2ncc3ncnc(Nc4ccc(F)c(Cl)c4)c3n2)CC1,Potency,[1],12.6 µM (active)
same,Potency,[2],inactive
same,Potency,[8],36.1 µM (active)
COc1cc(C=O)ccc1O,outcome,[9],inactive
same,max response,[10],-4.04% and -15.4%
same,max response,[11],30% (inactive) and 5.74% (inactive)
same,activity change % (negative = inhibition),[12],9.41% (inactive) and -10.4% (inactive)
same,Potency,[1],inactive
same,Potency,[2],inactive
same,activation,[13],-5.16% (inactive) and -4.75% (inactive)
Oc1ccccc1,max response,[10],-7.3% and -10.8% and -13%
same,max response,[11],17.6% (inactive) and -10.1% (inactive) and 2.32% (inactive)
same,Potency,[1],inactive
same,Potency,[2],inactive
same,activation,[13],-2.44% (inactive) and -1.24% (inactive) and 0.0138% (inactive)
Brc1ccccc1-c1ccccc1,outcome,[9],inactive
same,max response,[10],1.21%
same,max response,[11],-2.01% (inactive)
same,activity change % (negative = inhibition),[12],-16.6% (inactive)
same,Potency,[2],inactive
same,Potency,[14],inactive
same,activation,[13],0.157% (inactive)
CCCCCCCCCCCCCCCC[n+]1ccccc1,max response,[10],11.3%
same,max response,[11],-34.1% (inactive)
same,Potency,[2],inactive
same,Potency,[15],36.1 µM (active)
same,activation,[13],2.82% (inactive)
OCc1c[nH]c2ccccc12,outcome,[9],inactive
same,max response,[10],2.29%
same,max response,[11],-2.51% (inactive)
same,activity change % (negative = inhibition),[12],13% (inactive)
same,Potency,[1],inactive
same,Potency,[14],66.8 µM (active)
same,activation,[13],-1.58% (inactive)
CCN(CC)CCOc1ccc(/C(=C(\Cl)c2ccccc2)c2ccccc2)cc1,max response,[10],-2.07%
same,Potency,[11],39.8 µM (active)
CC(C)(C)c1ccc(O)c(O)c1,outcome,[9],inactive
same,max response,[10],3.05% and -10.4%
same,max response,[11],-35.8% (inactive) and -24.1% (inactive)
same,activity change % (negative = inhibition),[12],-12.4% (inactive) and -14.4% (inactive)
same,Potency,[1],inactive
same,Potency,[14],37.6 µM (active) and 48.6 µM (active)
same,activation,[13],2.58% (inactive) and -2.7% (inactive)
COc1cccc2c1[C@@H]1CN(CCCCn3c(=O)[nH]c4c(sc5ncc(-c6ccccc6)nc54)c3=O)C[C@@H]1CO2,Potency,[1],5.01 µM (active)
same,Potency,[2],inactive
same,Potency,[3],inactive
same,outcome,[4],inactive
same,outcome,[5],inactive
same,outcome,[6],inactive
same,outcome,[7],inactive
CN1CCCN(C(c2ccccc2)c2ccc(Cl)cc2)CC1 (configuration not stated),Potency,[1],8.91 µM (active)
same,Potency,[2],inactive
same,Potency,[15],32.2 µM (active)
same,Potency,[8],28.7 µM (active)
same,Potency,[16],inactive
